# Pin1 inhibitor – human Pin1 inhibition; Q13526; Potency, µM (series often up to 115 µM), inactives show at the highest dose activity, negative = inhibition, actives largely listed as inhibitors; Pin1 FP peptide displacement, HiFluor488, 10 min; AID 504891; hit rate 0.009% among 390,000; active means well fitted inhibition curve with a large enough effect in the polarisation, with a control signal flat, not every such curve was filed as active; inconclusive means small, poorly fitted or top-dose-only effect, or effect the other way, or a change in a side signal; inactive means no such curve, though single readings can be large or run the other way; the % refers to the polarisation; further: potency means the concentration at half of the fitted maximal effect
# Target sequence (Q13526 whole entry, looked up): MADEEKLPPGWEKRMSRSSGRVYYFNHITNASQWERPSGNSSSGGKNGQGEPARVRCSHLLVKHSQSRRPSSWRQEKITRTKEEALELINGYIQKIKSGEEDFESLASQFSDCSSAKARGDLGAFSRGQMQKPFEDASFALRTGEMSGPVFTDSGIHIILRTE
# Tb PGK inh – inhibitors of T. brucei phosphoglycerate kinase; PGK/GAPDH coupled, Kinase-Glo luminescence, 60 min; Potency, µM (highest dose often 57.5 µM), for the others: at the top dose activity change, negative = inhibition, actives largely listed as inhibitors; hit rate 0.043% among 380,000; AID 602233; further: potency means the concentration at half of the fitted maximal effect; nearly all actives have a fitted effect of over 60% in size
#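 Luminescent ATP detection (Kinase-Glo Plus) follows a 60-minute room-temperature incubation, with wells lacking PGK as controls. Buffer: 100 mM TEA (pH 7.6), 5 mM MgCl2, 0.01% Tween-20. Coupling enzyme GAPDH (100 nM final) supplies unstable 1,3-BPG in-well.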
# Tb PFK inh – T. brucei PFK enzyme inhibition. O15648. T. brucei PFK, ADP-Glo luminescence. Potency, µM (series often up to 57.5 µM), for inactives: at the top dose activity, negative = inhibition, most hits filed as inhibitors. hit rate 0.17% among 330,000. AID 485367;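 further: potency means the concentration at half of the fitted maximal effect; 0% = uninhibited 1x PFK enzyme wells and -100% = no-enzyme wells; nearly all actives have a fitted effect of over 60% in size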
#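 Activity is normalized to no-enzyme wells (full inhibition) and 1.25 nM enzyme wells (no inhibition). Reaction: 0.5 mM F6P, 0.1 mM ATP, 45 min RT, ADP-Glo luminescence; concentration-response curves fitted and classed by quality.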
# PI5P4K alpha inh – blocks human PI5P4K alpha kinase activity; P48426; PI5P4Kalpha enzyme, ADP-Glo luminescence, 60 min; active compounds read low; max response, %; hit rate 1.2% among 330,000; AID 652105; active means max response of -50% or lower; inconclusive means between -30% and -50%; inactive means -30% or higher; further: value at the top dose of about 77 µM
# Target sequence (P48426 whole entry, looked up): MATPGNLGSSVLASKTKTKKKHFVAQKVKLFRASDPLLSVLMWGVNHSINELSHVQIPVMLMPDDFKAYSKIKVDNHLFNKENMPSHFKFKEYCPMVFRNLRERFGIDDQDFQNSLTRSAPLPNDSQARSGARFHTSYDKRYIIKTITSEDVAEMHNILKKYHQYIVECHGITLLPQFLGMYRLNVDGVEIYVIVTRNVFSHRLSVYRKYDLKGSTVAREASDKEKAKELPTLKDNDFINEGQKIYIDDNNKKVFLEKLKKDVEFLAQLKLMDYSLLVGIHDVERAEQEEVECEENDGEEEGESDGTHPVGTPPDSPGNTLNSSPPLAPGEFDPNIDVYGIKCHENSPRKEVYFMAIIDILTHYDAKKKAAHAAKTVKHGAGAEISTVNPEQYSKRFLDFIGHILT
#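 Single end-point luminescence (ADP-Glo) quantified ADP from PI5P4Kalpha turnover; ATP 5 microM final, 1 h at RT, 0.1% CHAPS and 0.28 mM EGTA in HEPES pH 7.4.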
# PI4K2A inh – inhibitors of human PI4K2A | Q9BTU6 | purified PI4K2A, ADP-Glo luminescence, 1 h; active compounds read low | activity change, negative = inhibition, % at 76.9 µM | hit rate 0.13% among 420,000 | AID 1346378; in the data active means activity change below about -50%; inconclusive means mostly about -30% to -49%;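 further: -100% = wells without enzyme as full effect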
#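 ADP-Glo luminescence measured ADP generated by PI4K2A enzyme (4 ug/mL before mixing) with 1.2 mM PI substrate (pre-mix) and 300 microM ATP (pre-mix). Tris pH7.5 buffer with MgCl2, Triton X-100; 1 h reaction at ambient temperature.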
# * marks the source's active call; other numbers are inactive results; i = inactive; u = inconclusive; x = not tested or not shown; ! = not active in a repeat; [ ] = remark or other dose. Only a selection was taken, and hits are over-represented in it overall. Unless noted, the call rests on the fitted dose curve; in most records, active means well fitted curve in the direction sought with a large enough effect; inconclusive means small, poorly fitted or top-dose-only effect, or another doubt; inactive means no such curve, though single readings can be large; an effect the other way counts as inactive or inconclusive. Unless noted, on the % scale 0 is the no-effect control and ±100 the full control effect.
SMILES,Pin1 inhibitor,Tb PGK inh,Tb PFK inh,PI5P4K alpha inh,PI4K2A inh
CC1=C(C(=O)OCc2ccccc2)C(c2ccc(Cl)cc2Cl)NC(=O)N1CCCC(=O)O (stereo unspecified),-0.5%,-1.5%,-11.9%,-76.4*,6.2
O=c1c2cc(Br)cc(Br)c2oc2nc3n(c(=O)c12)CCCS3,x,x,-3.3%,x,x
COc1cc([N+](=O)[O-])cc(/C=N/NC(=O)c2cc(C)nc3ccccc23)c1O,35.6%,-12.4%,1.0%,-26.7,1.3
O=c1[nH]c(=O)c2[nH]c(=S)[nH]c2[nH]1,u,-5.0%,x,-86.1*,-1.2
CC(c1ccccc1)n1c(S(=O)(=O)O)nc2ccccc21 (stereo unspecified),-5.2%,i,2.2%,-67.1*,-1.1
c1csc(Cc2nn3c(-c4ccncc4)nnc3s2)c1,u,-2.5%,u,x,-29.4
Cc1ccc(NS(=O)(=O)c2ccc(NC(=O)N3CCCCC3)cc2)cc1,-7.5%,0.2%,-1.0%,-2.4,1.6
Oc1cc2c(cc1C(c1ccc(Br)cc1)N1CCCC1)OCO2 (stereo unspecified),5.4%,i,-7.3%,-102.3*,2.5
C=CCSc1nnc(NC(=O)CSCc2c(C)noc2C)s1,-0.8%,-12.4%,0.0%,6.9,9.7
CCCNC(=O)C1(C)CCN(C(=O)c2cccc(OC(F)(F)F)c2)C1 (stereo unspecified),x,x,x,-3.4,-5.1
O=C(O)CCNc1ccc(NCCC(=O)O)c2c1C(=O)c1ccccc1C2=O,u,u,u,-67.9*,-29.6
CCNC(=S)N(Cc1cc2cc(C)c(C)cc2[nH]c1=O)C1CCCC1,1.1%,-1.3%,13.1%,5.5,4.2
Cc1ccc(Nc2nc3c([nH]2)c(=O)[nH]c(=O)n3C)cc1,4.5%,i,1.6%,-7.2,6.2
N#Cc1ccc(NC(=O)CSc2nc3[nH]c(=O)cc(O)c3s2)cc1,5.4%,2.0%,-2.4%,-8.5,-0.1
O=Cc1ccc2oc3nc4n(c(=O)c3c(=O)c2c1)CCCS4,u,u,u,-72.6*,-61.7*
COc1ccccc1NC(=O)CSc1nc2ncccc2[nH]1,11.5%,-4.8%,1.8%,x,-5.2
Cc1ccc(Cl)c2c1=NC(=O)C=2c1[nH]c(=S)[nH]c1O,2.0%,i,u,-74.8*,-3.6
CN(CC(=O)Nc1ccccc1Cl)C(=O)c1cccc(-n2cccc2)c1,3.3%,-0.8%,5.0%,-21.3,-2.8
COc1ccc2cc3c(N)c(C(=O)NCc4ccco4)sc3nc2c1,u,-1.8%,-3.7%,-20.1,-56.8*
O=C(O)CSc1cc(NS(=O)(=O)c2ccc(Cl)cc2)c2ccccc2c1O,u,-1.3%,0.0%,-54.5*,u
Cc1cc(OCCCCCN2CCCC2)ccc1Cl,-10.8%,-6.1%,-7.6%,-4.5,6.2
CC1=C(C(=O)OCc2ccccc2)C(c2ccccc2)NC(=O)N1CCCC(=O)O (stereo unspecified),-4.4%,-10.5%,2.4%,-76.6*,-4.4
COC(=O)C1=C(C)N(CCCC(=O)O)C(=O)NC1c1ccc2c(c1)OCO2 (stereo unspecified),-4.8%,-3.4%,x,-62.0*,3.6
COc1cccc(/C=C2\SC(=O)NC2=O)c1OCc1ccc(C(=O)O)cc1,-1.8%,0.7%,2.6%,-86.6*,-3.8
COc1ccc(-c2nc3ccccn3c2Cl)cc1,2.4%,u,-17.7%,-15.7,-51.7*
SMILES,Pin1 inhibitor,Tb PGK inh,Tb PFK inh,PI5P4K alpha inh,PI4K2A inh
O=C1ON=C(c2ccccc2)/C1=C/c1ccc(-c2ccccc2[N+](=O)[O-])o1,x,i,-0.2%,-77.5*,u
COC(=O)C1=C(C)N(CCCC(=O)O)C(=O)NC1c1cccc(OC)c1 (stereo unspecified),-7.0%,2.9%,x,-51.9*,-0.5
Cc1ccc(-n2cccc2/C=C2\C(=N)N3N=C(C(C)C)SC3=NC2=O)cc1,9.9%,x,-7.0%,-8.0,-3.6
O=C(O)C1CCC1,x,x,x,x,2.4
CC1CC(C)CN(C(=O)c2cccc3c2-c2ccccc2C3=O)C1 (stereo unspecified),5.9%,-5.1%,-2.2%,-3.4,-4.2
Cc1ccc(OCCn2c(CCNC(=O)C3CCCCCC3)nc3ccccc32)cc1,x,x,x,x,-6.7
O=C(COc1ccccc1/C=C\c1nc(O)c([N+](=O)[O-])c(=O)[nH]1)Nc1ccccc1,u,6.6%,-1.6%,-54.6*,-27.1
CCOc1ccc(Nc2cc(=O)[nH]c(=O)[nH]2)cc1,9.5%,-7.1%,-6.4%,-9.7,-2.2
Cc1ccc(C(=O)Nc2ccc(C(=O)N3CCCCC3)cc2)o1,-5.7%,u,-13.6%,-18.5,-52.8*
CS(=O)(=O)c1ccc(Nc2nc(C(N)COCc3ccccc3)cs2)cc1 (stereo unspecified),x,x,x,6.0,-1.9
O=C(/C=C/c1ccco1)Nc1cccc(C(=O)Nc2ccccc2C(=O)O)c1,u,31.6µM*,16.6%,-68.7*,-15.0
Cn1ccc(NS(=O)(=O)c2cc(Br)ccc2Br)n1,1.7%,7.6%,-8.7%,6.3,-4.2
Cc1oc2c(c(C)cc3oc(=O)c(CC(=O)NCCCO)c(C)c32)c1C,-0.3%,x,0.6%,-3.6,0.6
Cc1ccc(C)c(OCCCC(C)(C)C(=O)O)c1,-0.4%,-2.3%,u,5.5,-62.2*!
CC(=O)Nc1ccc(S(=O)(=O)N(C)CC(=O)NC2CCCCCCC2)cc1,1.1%,-1.9%,18.5%,-6.2,-0.7
O=C(Cc1ccc2c(c1)OCCO2)c1c(O)cc(O)cc1O,-13.0%,i,2.9%,x,-3.4
O=C(/N=C1\NC(=O)C(F)(C(F)(F)F)S1)NC1CCCCC1 (stereo unspecified),-3.3%,-7.6%,-1.6%,-61.1*,-15.1
Cc1oc(-c2ccc(F)cc2)cc1-c1nn2c(-c3ccoc3C)nnc2s1,u,-15.6%,u,-74.4*,-22.8
Cc1ccc(NC(=O)CN2CCSc3ccc(S(=O)(=O)N4CCCC4)cc32)cc1C,25.4%,-8.4%,x,x,2.9
CCOc1ccc(/C=C/c2nc3ccccc3n2S(=O)(=O)c2cccc(Cl)c2)cc1,2.9%,-13.7%,x,x,-70.1*
COc1ccc(CCNC(=O)C2CCN(C(=O)c3ccc(C(C)(C)C)cc3)CC2)cc1OC,-8.6%,2.0%,1.5%,9.0,3.8
C/C(=N\NC(=O)c1cccnc1)c1nnn(-c2nonc2N)c1C,-2.8%,-0.1%,1.5%,-5.5,1.6
CCCCc1cc(=O)oc2cc(OCC(=O)NC(Cc3c[nH]c4ccc(O)cc34)C(=O)O)ccc12 (stereo unspecified),u,5.8%,-12.9%,-0.2,-67.6*
Cc1ccc(NC(=O)COc2ccccc2C(=O)NCCN(C)C)cc1,x,x,-2.4%,x,x
CCOc1cc(/C=C2/C(=N)N3N=C(C)SC3=NC2=O)ccc1OS(=O)(=O)c1ccc(C)cc1,-0.8%,i,1.7%,-19.8,-19.2
COC1=C/C(=C/c2c(N)n3nc(-c4ccc(C)cc4)sc3nc2=O)C=CC1=O,u,-17.9%,-11.6%,-74.4*,-5.1
COCCNc1nc2nonc2nc1N1C[C@H]2CC[C@H]1C2,1.6%,-7.0%,-4.1%,6.1,0.7
CCOC(=O)c1c(C)oc2c1c(CN1CCN(CCO)CC1)c(O)c1ccccc12,u,5.3%,-6.4%,-97.8*,0.8
O=C(CSc1nnc(-c2ccccc2)n1-c1ccccc1)Nc1ccccc1-c1ccccc1,x,x,x,x,2.9

# Assay outcomes: PubChem BioAssay, National Center for Advancing Translational Sciences (NCATS)
